This passage reports growth inhibition results from PubChem BioAssay (NCI).

Several values for one entry are separate records, joined by “and”; a condition that tells them apart may be missing. Identical values can stand only once. The panel holds about 79,000 compounds, 15% with a hit somewhere; the sample as a whole holds those more often. The source holds several records for some structures; these can differ, active in one and inactive in another. Activity calls are given as the source filed them. Cut-off read from the data, not from the text of the source: active = growth inhibition above about 70%; inactive = the rest.

Experiment [1] can be described thus: NCI Yeast Anticancer Drug Screen. Data for the rad50 strain (AID 155).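 Note: 0% = growth of vehicle-only cultures of the same strain.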 As to conditions: S. cerevisiae rad50 strain growth inhibition, stronger effect = higher value. In short, it runs like this:
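Relative growth inhibition (compound vs vehicle) was measured in yeast with a defined repair-gene alteration.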

Experiment [2] can be described thus: NCI Yeast Anticancer Drug Screen. Data for the mec2-1 strain (AID 157). As to conditions: S. cerevisiae mec2-1 strain, stronger effect = higher value. In short, it runs like this: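 Vehicle-treated cultures served as reference for growth inhibition of compound-exposed mec2-1 yeast.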
Experiment [3] in a line: NCI Yeast Anticancer Drug Screen. Data for the sgs1 mgt1 strain (AID 161).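 Note: 0% = growth of cultures given vehicle only.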 As to conditions: S. cerevisiae sgs1 mgt1 strain, stronger effect = higher value. In short, it runs like this: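 Read-out: growth inhibition vs vehicle controls. Cells: mutant yeast strain deficient in DNA damage repair.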
The nature of experiment [4]: NCI Yeast Anticancer Drug Screen. Data for the cln2 rad14 strain (AID 165).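 Note: 0% = growth equal to vehicle treated cultures.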 As to conditions: S. cerevisiae cln2 rad14 strain, stronger effect = higher value. In short, it runs like this: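 Each compound was tested on cln2 rad14 yeast. Inhibition of growth was calculated against vehicle-exposed controls.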
Experiment [5] in a line: NCI Yeast Anticancer Drug Screen. Data for the bub3 strain (AID 167). As to conditions: S. cerevisiae bub3 mutant strain, stronger effect = higher value. A digest of the protocol: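 Screening used yeast with an engineered genetic alteration affecting cell cycle control. Compound-exposed cultures were compared with vehicle cultures, and reduced growth was taken as inhibition.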
Experiment [6] in a line: NCI Yeast Anticancer Drug Screen. Data for the mlh1 rad18 strain (AID 175). As to conditions: S. cerevisiae mlh1 rad18 strain growth inhibition, stronger effect = higher value. In short, it runs like this: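 Vehicle-treated cultures served as the reference for growth inhibition in a yeast strain carrying DNA damage repair alterations exposed to each compound.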
The mark [7] stands for this setting: at 5.0 µM (retest, dose inferred, filed as 0.5).
[8] abbreviates: at 50.0 µM (retest, dose inferred, filed as 5.0).

Take `CCOc1ccc(NC(=O)/C(=C\c2ccc(C)cc2)C(C)=O)cc1`: the growth inhibition in experiment [1] (setting [7]) is -17% (inactive); in experiment [1] (setting [8]) it was -1% (inactive); in experiment [1] (at 50.0 µM) it was -32% (inactive) and 8.1% (inactive); in experiment [2] (setting [7]), -2% (inactive); in experiment [2] (setting [8]) it was -3% (inactive); in experiment [2] (at 50.0 µM), -2.3% (inactive) and -25.1% (inactive). The growth inhibition in experiment [3] (setting [7]) was 9% (inactive); in experiment [3] (setting [8]), -4% (inactive); in experiment [3] (at 50.0 µM) it was 2.9% (inactive) and 3.65% (inactive); in experiment [4] (setting [7]), -6% (inactive); in experiment [4] (setting [8]), 5% (inactive); in experiment [4] (at 50.0 µM) it was -24.8% (inactive) and -8.15% (inactive). For the same molecule, the growth inhibition in experiment [5] (setting [7]) was -3% (inactive); in experiment [5] (setting [8]) it was -5% (inactive); in experiment [5] (at 50.0 µM), -2.4% (inactive) and -19.2% (inactive); in experiment [6] (setting [7]), -3% (inactive); in experiment [6] (setting [8]), -5% (inactive); in experiment [6] (at 50.0 µM) it was 6% (inactive) and 0.5% (inactive).
`C[N+]1(C)CCC(c2ccccc2)(c2ccccc2)C(=O)C1`: the growth inhibition in experiment [1] (setting [7]) is -12% (inactive); in experiment [1] (setting [8]), -8% (inactive); in experiment [1] (at 50.0 µM), 16.6% (inactive) and 13.2% (inactive); in experiment [2] (setting [7]) it was -15% (inactive); in experiment [2] (setting [8]), -3% (inactive); in experiment [2] (at 50.0 µM) it was 9.05% (inactive) and 19.3% (inactive). Besides, the growth inhibition in experiment [3] (setting [7]) was -8% (inactive); in experiment [3] (setting [8]) it was -2% (inactive); in experiment [3] (at 50.0 µM), 6.2% (inactive) and 21.8% (inactive); in experiment [4] (setting [7]), -9% (inactive); in experiment [4] (setting [8]), -11% (inactive); in experiment [4] (at 50.0 µM), 47.4% (inactive) and -25.8% (inactive). Besides, the growth inhibition in experiment [5] (setting [7]) is -22% (inactive); in experiment [5] (setting [8]), -27% (inactive); in experiment [5] (at 50.0 µM), -8.9% (inactive) and 8.6% (inactive); in experiment [6] (setting [7]), -10% (inactive); in experiment [6] (setting [8]), -14% (inactive); in experiment [6] (at 50.0 µM), 24.1% (inactive) and -10.6% (inactive).
Turning to `CN1C=c2c3c(ccc2=C2C=CC4C=C5OCOC5=CC4=C21)OCO3` (stereo not drawn), the growth inhibition in experiment [1] (setting [7]) is 48% (inactive) and 33% (inactive); in experiment [1] (setting [8]), 97% (active) and 98% (active); in experiment [1] (at 50.0 µM), 92% (active) and 91.6% (active); in experiment [2] (setting [7]), 32% (inactive) and 11% (inactive); in experiment [2] (setting [8]) it was 98% (active) and 99% (active); in experiment [2] (at 50.0 µM), 93.3% (active) and 93% (active). The growth inhibition in experiment [3] (setting [7]) is 56% (inactive) and 13% (inactive); in experiment [3] (setting [8]), 98% (active) and 99% (active); in experiment [3] (at 50.0 µM), 93% (active) and 92.8% (active); in experiment [4] (setting [7]), 37% (inactive) and 11% (inactive); in experiment [4] (setting [8]), 98% (active) and 99% (active); in experiment [4] (at 50.0 µM) it was 92% (active). Besides, the growth inhibition in experiment [5] (setting [7]) is 74% (active) and 17% (inactive); in experiment [5] (setting [8]) it was 98% (active) and 99% (active); in experiment [5] (at 50.0 µM) it was 92.5% (active) and 91.8% (active); in experiment [6] (setting [7]) it was 63% (inactive) and 30% (inactive); in experiment [6] (setting [8]), 97% (active); in experiment [6] (at 50.0 µM) it was 92.5% (active) and 91.7% (active).
With `Cc1nc2c(Br)cc(Br)cc2c(=O)n1-c1ccccc1NC1OC(CO)C(O)C(O)C1O` (stereo not drawn), the growth inhibition in experiment [1] (setting [7]) was 9% (inactive); in experiment [1] (setting [8]), 41% (inactive); in experiment [1] (at 50.0 µM) it was -11.9% (inactive) and 65.8% (inactive); in experiment [2] (setting [7]) it was 5% (inactive); in experiment [2] (setting [8]), 32% (inactive); in experiment [2] (at 50.0 µM), -33.6% (inactive) and 17.9% (inactive). Moreover, the growth inhibition in experiment [3] (setting [7]) was 7% (inactive); in experiment [3] (setting [8]), 25% (inactive); in experiment [3] (at 50.0 µM) it was -5.65% (inactive) and 47.2% (inactive); in experiment [4] (setting [7]) it was 11% (inactive); in experiment [4] (setting [8]) it was 75% (active); in experiment [4] (at 50.0 µM) it was -54.8% (inactive) and 64.5% (inactive). For the same molecule, the growth inhibition in experiment [5] (setting [7]) was 7% (inactive); in experiment [5] (setting [8]) it was 56% (inactive); in experiment [5] (at 50.0 µM), -31.3% (inactive) and 74.8% (active); in experiment [6] (setting [7]), -25% (inactive); in experiment [6] (setting [8]), 67% (inactive); in experiment [6] (at 50.0 µM), -35.1% (inactive) and 75% (active).
For the molecule `Oc1c(Cl)cc(Cl)c(Cl)c1Cl`, the growth inhibition in experiment [1] (setting [7]) is -2% (inactive) and 11% (inactive); in experiment [1] (setting [8]) it was 94% (active) and 98% (active); in experiment [1] (at 50.0 µM) it was 85.2% (active) and 98.3% (active); in experiment [2] (setting [7]), 8% (inactive) and 14% (inactive); in experiment [2] (setting [8]), 96% (active) and 98% (active); in experiment [2] (at 50.0 µM), 94.3% (active) and 99.6% (active). Also, the growth inhibition in experiment [3] (setting [7]) was -3% (inactive) and 3% (inactive); in experiment [3] (setting [8]) it was 98% (active) and 86% (active); in experiment [3] (at 50.0 µM), 80.5% (active) and 99.3% (active); in experiment [4] (setting [7]), 11% (inactive) and -10% (inactive); in experiment [4] (setting [8]), 98% (active) and 97% (active); in experiment [4] (at 50.0 µM), 89.7% (active) and 98.5% (active). Moreover, the growth inhibition in experiment [5] (setting [7]) is -3% (inactive) and 39% (inactive); in experiment [5] (setting [8]), 85% (active) and 96% (active); in experiment [5] (at 50.0 µM), 88.8% (active) and 99.1% (active); in experiment [6] (setting [7]) it was 4% (inactive) and 7% (inactive); in experiment [6] (setting [8]) it was 92% (active) and 96% (active); in experiment [6] (at 50.0 µM) it was 93.8% (active) and 98.7% (active).
Regarding `C#CC(C)(C)OC(=O)Nc1ccccc1`, the growth inhibition in experiment [1] (setting [7]) was 5% (inactive); in experiment [1] (setting [8]), 86% (active); in experiment [1] (at 50.0 µM), 12.6% (inactive) and 89.2% (active); in experiment [2] (setting [7]), -14% (inactive); in experiment [2] (setting [8]) it was 62% (inactive); in experiment [2] (at 50.0 µM) it was 9.3% (inactive) and 43.6% (inactive). The growth inhibition in experiment [3] (setting [7]) was -2% (inactive); in experiment [3] (setting [8]), 80% (active); in experiment [3] (at 50.0 µM), -10.1% (inactive) and 84% (active); in experiment [4] (setting [7]), 0% (inactive); in experiment [4] (setting [8]), 14% (inactive); in experiment [4] (at 50.0 µM) it was -53% (inactive) and 2.95% (inactive). The growth inhibition in experiment [5] (setting [7]) was -6% (inactive); in experiment [5] (setting [8]), 79% (active); in experiment [5] (at 50.0 µM) it was -7.8% (inactive) and 59.4% (inactive); in experiment [6] (setting [7]), -3% (inactive); in experiment [6] (setting [8]), 80% (active); in experiment [6] (at 50.0 µM), 8.4% (inactive) and 86.7% (active).
